Sampled rows, rich in hits. Any-hit rate of the full collection: about 6.6%.
KB-3-1 tox: kills parental KB-3-1 adenocarcinoma cells. KB-3-1 viability, CellTiter-Glo ATP luminescence, 72 h. Potency, µM (top dose mostly 46.1 µM), hits mostly cytotoxic. 400,000 tested, 1.4% active; also: % is scaled to controls: 0 for no effect and ±100 for the full control effect; nearly all actives have a fitted effect of over 60% in size
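KB-3-1 parental drug-naive adenocarcinoma cells in DMEM/10% FBS, incubated 72 h at 37 C with pin-transferred compounds across a concentration series. Viability by CellTiter-Glo luminescence; concentration-response curves fitted after normalization.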
HT1080 IDH1KD tx: toxicity to HT-1080 IDH1 knockdown cells (counter line); HT-1080 IDH1 knockdown viability, ATP luminescence, 48 h; Potency, µM (top dose mostly 46.1 µM), for inactives: at the highest dose activity, negative = toxicity, hits mostly cytotoxic; 360,000 tested, 2% active;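 also: 0% = DMSO wells and -100% = cell-free medium wells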
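Viability of IDH1-knockdown HT-1080 fibrosarcoma cells was assessed by CellTiter-Glo after 48 h at 37 °C with titrated compound; concentration-effect curves were classified by fit quality and response size.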
KB-V1 cytotox: kills drug-selected multidrug resistant KB-V1 cells. Potency, µM (series often up to 46.1 µM), hits mostly cytotoxic. 400,000 tested, 3.4% active. AID 1347076. KB-V1 MDR cells viability, CellTiter-Glo, 72 h; also: % is scaled to controls: 0 for no effect and ±100 for the full control effect; nearly all actives have a fitted effect of over 60% in size
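qHTS viability screen in drug-selected KB-V1 MDR cells: 72 h compound treatment at 37 degrees C, ATP luminescence end point.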
HepG2 viability: counter-screen for TGF-b inhibitors: cytotoxicity in HepG2 cells | HepG2 CAGA-GFP viability, ATP luminescence, 18 h | Potency, µM (doses to about 46.1 µM), inactives show at the highest dose activity change, negative = cytotoxicity, actives largely listed as cytotoxic | 410,000 tested, 0.76% active | AID 588856
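CellTiter-Glo luminescence gave cytotoxicity after 18 hours at 37 degrees C. The cells were HepG2 CAGA-GFP in 1% FBS DMEM, stimulated with 500 pg/mL TGF-beta after compound addition. %Activity was normalised to no-cell wells (complete cell-killing) and DMSO (no toxicity), and curves were fitted and classified.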
TGFb SMAD3 inh: TGF-b pathway inhibition. Potency, µM (top dose mostly 46.1 µM), for inactives: top-dose activity, negative = inhibition, actives largely listed as inhibitors. HepG2 CAGA-GFP TGF-b/SMAD3 reporter, GFP fluorescence, 18 h; TGF-beta stimulated, 500 pg/mL final. AID 588855. 410,000 tested, 1.2% active; also: % is scaled to controls: 0 for no effect and ±100 for the full control effect; nearly all actives have a fitted effect of over 65% in size
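HEPG2 CAGA-GFP, 1000 cells/well; 2 h settle, 37 C; cpd via pin tool; TGF-b 500 pg/mL final; 18 h, 37 C; GFP imaging ex488/em500-530; %Activity normalised to -TGF-b and +DMSO controls; CRC fit, curve class.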
HT1080NT lethal: kills 2HG-producing HT-1080-NT fibrosarcoma cells | HT-1080-NT fibrosarcoma viability, CellTiter-Glo ATP luminescence, 48 h | Potency, µM (titrated, usually from 46.1 µM), inactives show top-dose activity, negative = less viability, most hits filed as cytotoxic | 360,000 tested, 1.6% active;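 also: NT is the 2HG producing partner of a matched IDH1 knockdown line; 0% = DMSO-treated cells and -100% = media-only wells without cells; nearly all actives have a fitted effect of over 55% in size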
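Viability of the 2HG-overproducing fibrosarcoma line after 48 hours of compound exposure at 37 degrees C was determined by luminescence with CellTiter-Glo, and concentration-effect curves were then fitted and categorized.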
An asterisk follows results filed as active; i = inactive; ? = inconclusive; / = no result given. Calls follow the shape of the dose curve; as a rule, active = well fitted curve in the direction sought with a large enough effect; inconclusive = small, poorly fitted or top-dose-only effect, or another doubt; inactive = no such curve, though single readings can be large; an effect the other way counts as inactive or inconclusive. Potency is read from the fitted curve at half-maximal effect.

SMILES	KB-3-1 tox	HT1080 IDH1KD tx	KB-V1 cytotox	HepG2 viability	TGFb SMAD3 inh	HT1080NT lethal
O=S(=O)(c1ccc(NC(=S)Nc2ccccc2)cc1)N1CCOCC1	i	18.4%	i	5.5%	-9.6%	16.1%
CCCCc1ccc(NC(=O)CSc2nc(=O)n(CCN(C)C)c3c2CCC3)cc1	?	14.6µM*	i	-84.1%	?	20.6µM*
COc1cc(C2Nc3ccc4ncccc4c3C3=C2C(=O)CCC3)cc(OC)c1OC (stereo not given)	?	-16.2%	i	-16.0%	-19.2%	-8.7%
Cc1ccc(-c2nn(CC(=O)NCc3cc(-c4nn(C)c(=O)c5ccccc45)ccc3C)c(=O)c3ccccc23)cc1	23.1µM*	?	7.31µM*	3.55µM*	-0.2%	?
COc1cccc(O)c1CN1CCCC(C(=O)c2cccc(C(F)(F)F)c2)C1 (stereo not given)	i	?	?	-51.7%	15.8µM*	-13.6%
CCC(=O)N1CCc2cc(S(=O)(=O)NCCC(=O)NCc3ccc(C)cc3)ccc21	i	/	i	-18.7%	?	/
CCN1CCN(c2cc(C)c3cc(NC(=S)NCc4cccs4)ccc3n2)CC1	i	-1.0%	i	-35.8%	-5.0%	-8.6%
c1ccc2nc(-c3cc4ccccc4s3)ccc2c1	i	/	i	-12.7%	-1.7%	/
Cc1cc(O)c(C2=Nc3ccccc3SC(c3ccc(Cl)cc3)C2)c(=O)o1 (stereo not given)	i	3.3%	?	6.9%	?	?
Clc1ccccc1Cn1nc(-c2ccccc2)nc1-c1ccccc1	i	7.5%	14.6µM*	0.8%	-14.8%	14.8%
Cc1nn(-c2ccccc2)cc1/C=N/NC(N)=S	?	14.2%	16.4µM*	2.1%	?	2.4%
CSc1ncccc1C(=O)Nc1cc(Cl)ccc1N1CCOCC1	?	6.9%	20.6µM*	-1.2%	0.7%	-0.2%
Cc1cc2cc(CN(Cc3cccs3)C(c3nnnn3C(C)(C)C)C(C)C)c3nnnn3c2cc1C (stereo not given)	i	2.1%	1.84µM*	7.5%	19.0%	3.4%
CCn1c(SCc2nc3scc(-c4ccccc4)c3c(=O)[nH]2)nnc1-c1cccs1	i	?	i	-1.5%	?	?
FC(F)C(F)(F)Oc1cccc(Nc2nccn3c(-c4ccc5ccccc5c4)cnc23)c1	?	?	10.3µM*	-9.7%	2.3%	-20.0%
Oc1ccc(-c2nc3ccc4ccccc4c3c3c2CCC3)cc1O	?	?	?	25.1µM*	0.0%	?
C[C@@H]1CN([C@@H](C)CO)C(=O)c2cc(NC(=O)CCC(F)(F)F)ccc2O[C@H]1CN(C)Cc1ccc(Cl)c(Cl)c1	i	23.1µM*	i	-84.8%	12.6µM*	?
O=CNc1c(Cl)cc2c(c1Cl)Cc1cc([N+](=O)[O-])ccc1-2	?	-11.7%	?	-31.8%	3.16µM*	-0.5%
Cc1ccccc1NC(=O)c1c(C)oc2ccc(O)c(CN3CCCC(C)C3)c12 (stereo not given)	i	/	?	-34.4%	?	/
Cc1cc2ccccc2n1CCNC(=O)C1CCCC1	i	14.2%	18.4µM*	1.6%	5.3%	16.2%
COc1cc(/C=N/NC(=O)c2ccc(COc3cc(C)ccc3C(C)C)cc2)cc(OC)c1O	?	20.6µM*	?	-18.1%	-15.1%	20.6µM*
CCOC(=O)c1ccc(-c2ccc3ncnc(NCc4csc(C)n4)c3c2)o1	i	/	i	-20.2%	-21.8%	/
CC1(OC(=O)C2CCCC2)C(=O)C=C2C=C(c3ccsc3)N(C3CCCCC3)C=C2C1=O (stereo not given)	20.6µM*	-4.4%	i	-11.6%	-0.7%	0.0%
Cc1ccc2[nH]c(=O)c(CN(Cc3ccc4c(c3)OCO4)Cc3nnnn3C3CCCC3)cc2c1	i	-1.5%	18.4µM*	-12.5%	-28.4%	-2.0%
CC(C)c1ccc(NC(=O)CCn2c(=O)c3cccn3c3ccccc32)cc1	/	/	/	-2.7%	0.0%	/
SMILES	KB-3-1 tox	HT1080 IDH1KD tx	KB-V1 cytotox	HepG2 viability	TGFb SMAD3 inh	HT1080NT lethal
COC(=O)c1ccc2c(=O)n(CCN3CCOCC3)c(SCC(=O)Nc3ccc(C)cc3)nc2c1	i	-0.8%	i	0.3%	4.8%	-2.0%
CCOC(=O)c1c(NC(=O)c2nn(CC)cc2Br)c(C#N)nn1-c1ccccc1	i	-7.6%	16.4µM*	-26.3%	-9.3%	1.1%
CC(Sc1nnnn1-c1ccccc1)C(=O)Nc1ccc(Cl)cn1 (stereo not given)	i	6.0%	18.4µM*	-3.1%	-19.0%	11.0%
CN(C)CCCNc1nc2cc(-c3cnn(Cc4ccccc4)c3)sc2c(=O)n1C	i	23.1µM*	i	-17.3%	20.6%	9.2µM*
C[C@H](CO)N1C[C@H](C)[C@@H](CN(C)CC2CCCCC2)Oc2c(NC(=O)Cc3ccccc3)cccc2C1=O	?	-18.9%	?	15.8µM*	15.8µM*	-11.6%
CC(C)N1CCc2c(sc(NC(=O)Cc3ccccc3)c2C(N)=O)C1	i	9.1%	i	-15.7%	13.4%	6.7%
CCCCCCCCN1C(=O)[C@H](CC(=O)NCCCOCCCC)C[C@@]2(C(=O)OC)CC(C)(C)CC=C12	18.4µM*	?	23.1µM*	/	/	-3.4%
COC(=O)C1=C(C)N(Cc2ccccc2)C(=NCc2cccc(C(F)(F)F)c2)N[C@H]1c1cccc(F)c1	?	?	?	14.1µM*	?	?
O=C(CSC1=Nc2ccccc2C2=NC(CCC(=O)NC3CCCCC3)C(=O)N12)Nc1cccc(C(F)(F)F)c1 (stereo not given)	i	/	i	-24.4%	-26.9%	/
CSc1ccccc1OCc1cc(C(=O)NC(C)c2cnn(C)c2)no1 (stereo not given)	/	-6.5%	/	-20.0%	-14.4%	0.4%
COc1ccc(S(=O)(=O)N2CCC(NC(=O)OCc3c(Cl)cccc3Cl)CC2)cc1	i	-0.8%	8.2µM*	-10.6%	-1.5%	4.8%
O=C(Nc1c2c(nn1-c1ccc(Cl)cc1)CS(=O)(=O)C2)c1cccc(Cl)c1	i	/	?	-31.9%	?	/
C/C(=N\NC(=O)c1cccc2ccccc12)c1ccccn1	?	?	i	-10.8%	3.16µM*	?
COc1cccc(CSc2nc3cc(C(=O)NC4CCCC4)ccc3c(=O)n2Cc2ccccc2)c1	/	/	/	1.2%	6.7%	/
CCn1cc(/C=C(\NC(=O)c2ccc(OC)c(OC)c2)C(=O)NCCCn2ccnc2)c2ccccc21	i	/	i	-4.3%	6.4%	/
CCCCN(Cc1ccco1)C(=O)c1cc2c(s1)-c1c(C)cccc1OC2	i	/	i	-21.5%	?	/
COc1ccc(CNS(=O)(=O)c2ccc(Br)s2)cc1	i	-5.6%	i	-2.9%	22.7%	-16.8%
Cc1[nH]nc(C(=O)NN=Cc2ccccc2Cl)c1N=NN(C)C	i	23.1µM*	i	20µM*	10µM*	20.6µM*
CC(=O)c1cc2c(=O)c3ccccc3oc2nc1C	i	18.0%	i	-10.8%	-17.4%	27.4%
CCOC(=O)c1ccc(CN(Cc2ccc(F)cc2)S(=O)(=O)c2cc(C(=O)Nc3cccc(C(F)(F)F)c3)ccc2F)cc1	/	/	/	-14.2%	-16.9%	/

Source: PubChem
